The record followed here is PubChem BioAssay AID463173 (ICCB-Longwood Screening Facility, Harvard Medical School, 2010).

Out of some 52,000 compounds screened, about 4,300 (8.3%) were called active. This excerpt belongs to a sample that is enriched for actives. A number with no mark means an inactive call. No stated cut-off is given here; in the data, active means survival mostly below about 52% (no sharp cut-off); inactive means mostly above about 56%.

In this assay the test system is DeltatarO mutant. In words: growth inhibition of S. aureus wild type versus tarO mutant, primary screen, teichoic acid synthesis inhibitors, RN4220, OD600 (AID 463173). To be noted: OD600, 18 h, hits give low values, screened at 18.75 µg/mL (by protocol).
Turning to `Cc1ccc2nc(-c3ccc(NC(=O)COc4ccc(Cl)c(C)c4)cc3)sc2c1`, the survival is 74%.
The value for `Cn1c(=O)cc(SCC(=O)NCc2ccc(F)cc2)c2ccc(Cl)cc21` was 91%; that for `CCOC(=O)c1[nH]c(Cc2[nH]c(C(=O)OCC)c(C)c2CC(=O)OC)c(CCC(=O)OC)c1C` was 70%; that for `Cc1ccccc1NS(=O)(=O)c1ccc2[nH]cc(C(=O)NC3CCCCC3)c(=O)c2c1` was 85%.
On to `Cc1ccc(S(=O)(=O)N2CCc3cc(C(=O)Nc4c(F)cccc4F)ccc32)cc1`, for which the survival is 64%.
The value for `Cc1sc2c(c1C)c(=O)n(CCc1ccccc1)c(=O)n2Cc1ccc(F)cc1` was 52%; that for `Cc1nnc(SCC(=O)O)n1N` was 114%; that for `CC(=O)c1cccc(NC(=O)C(C)n2c(=O)cc(-c3ccccc3)c3c(C)nn(C)c32)c1` (stereo not given) was 102%.
For `N#Cc1cc(C#N)c(SCC(N)=O)nc1N` the value was 72%.
Take `O=C(CN1CCC(NC(=O)Nc2ccccc2-c2ccccc2)CC1)NCc1ccco1`: the survival is 78%.
The value for `Cc1sc(-n2cccc2)c(C(C)NC(=O)Nc2cccc(C(F)(F)F)c2)c1C` (stereo not given) was 23% (active); that for `CCc1ccc(N(CC(=O)NCC2CCCO2)S(C)(=O)=O)cc1` (stereo not given) was 66% (active).
For `CCOc1ccccc1NC(=O)c1ccc(C(=O)Nc2ccccc2OCC)cc1` the value was 83%.
For `O=C(CSc1nnc(-c2ccccc2)c(-c2ccccc2)n1)NC1CCCC1` the value was 77%; for `CCOc1ccc(Cc2nc(C)c(CC(N)=O)c(=O)[nH]2)cc1`, 71%; for `CCOC(=O)C1CCCN(S(=O)(=O)c2ccc3c(c2)N(C)C(=O)CC(=O)N3C)C1` (stereo not given), 106%.
On to `Cc1cccc(C(=O)NCC(=O)OCc2cc(=O)n3nc(C)sc3n2)c1`, for which the survival was 82%.
For `Fc1ccccc1Nc1ncnc2c1nc1n2CCCCC1` the value was 68%.
The value for `NC(=O)/C=C/C(=O)Nc1ccc2c(c1)OCO2` was 33% (active).
For `CC(C)c1ccc(N2C(=O)CS(=O)(=O)C23C(=O)N(Cc2cccc(F)c2)c2ccccc23)cc1` (stereo not given), the survival is 69%.
The value for `Cn1c(=O)[nH]c2cc(-c3noc(-c4cccc(Cl)c4)n3)ccc21` was 87%; that for `CCc1ccc(-n2c(SCC(=O)NC(C)CC)nc3n[nH]c(C)c3c2=N)cc1` (stereo not given) was 122%.
With `O=C1[C@@H]2CSC(c3ccc(F)cc3)N2C(=O)N1c1ccc(Cl)cc1` (stereo not given in full), the survival is 76%.
With `COc1ccc(-c2noc(-c3cccc(OC)c3OC)n2)cc1`, the survival is 8% (active).
The value for `COCCn1c(SCC(=O)c2ccc(F)cc2)nc2cc(C(=O)NC3CCCC3)ccc2c1=O` was 94%; that for `CC(C)N(C)NC(=S)Nc1ccccc1` was 77%.
For `CCOc1ccc(CN2C(=O)c3ccccc3Sc3ccc(C(=O)NCCc4ccccc4)cc32)cc1` the value was 58%.
The value for `COc1ccc2oc(=O)c(C(=O)NCCc3c(C)[nH]c4ccc(Br)cc34)cc2c1` was 45%; that for `COc1cc(C(=O)Nc2ccccc2-c2nc(-c3ccc(C)cc3)no2)cc(OC)c1OC` was 53%.
Regarding `COc1ccc(-c2nc(S(=O)(=O)c3ccc(C)cc3)c(N3CCCCC3)o2)cc1`, the survival was 54%.
For `CCc1ccc(Cn2nnc3c(=O)[nH]c(C4CCCN(C(=O)c5cccc(Cl)c5)C4)nc32)cc1` (stereo not given) the value was 74%; for `Cc1c(C(=O)Nc2ccc(F)cc2)sc2nc[nH]c(=O)c12`, 122%.
The value for `COc1ccc(C(=O)NCC(c2cccnc2)N2CCc3ccccc3C2)cc1` (stereo not given) was 77%; that for `COc1ccc(NC(=O)Cn2c(=O)n(-c3ccc(C)c(C)c3)c(=O)c3c4c(sc32)CCCCC4)cc1Cl` was 76%.
For `O=C(NCC12CC3CC(CC(C3)C1)C2)c1cc2nc(-c3ccccc3)cc(C(F)(F)F)n2n1` the value was -4% (active); for `Cc1nc2ccn(Cc3cccnc3)c(=O)c2cc1C(=O)NCc1ccc(Cl)cc1`, 69%.
Turning to `CCc1c(CN2CCN(c3ccccc3F)CC2)csc1C`, the survival is 32% (active).
For `Cc1ccc(NC(=O)c2cc3nc(-c4ccccc4)cc(-c4ccccc4)n3n2)cc1` the value was 60%.
For `CN(Cc1ccc(F)cc1)S(=O)(=O)c1nnc(NC(=O)c2ccccc2)s1` the value was 102%.
The value for `Cc1ccc(CNC(=O)CSc2c(C(C)C)cnc3c2c(=O)n(C)c(=O)n3C)cc1` was 85%; that for `O=c1oc2ccccc2c(O)c1CN1CCCCC1` was 25% (active); that for `Cc1ccc2c(=O)cc(C(=O)Nc3sc4c(c3C(=O)NCC3CCCO3)CCCC4)oc2c1` (stereo not given) was 71%.
For `N#C/C(=C\c1ccc(F)cc1)c1nc(-c2ccc(-c3ccccc3)cc2)cs1`, the survival is 69%.
For `COc1ccc(CCNC(=O)C(C)n2nc(C)c3sc4ccccc4c3c2=O)c(OC)c1` (stereo not given) the value was 58%; for `Cc1cc(=O)n2c([nH]c3ccccc32)c1C(=O)O`, 61%.
On to `Nc1nc(SCc2ccccc2)ns1`, for which the survival was 53%.
The value for `Cc1ccccc1Cn1ccn(-c2ccc(F)c(F)c2)c(=O)c1=O` was 76%.
Take `Oc1ccc(-c2nc(-c3ccccc3)c(-c3ccc(Br)cc3)[nH]2)cc1`: the survival is -4% (active).
The value for `Cc1cc(C)c(S(=O)(=O)Nc2ccc(-c3ccc(N4CCCCCC4)nn3)cc2)c(C)c1` was 84%; that for `CCN(CC)S(=O)(=O)c1cc(-c2ccc(=O)n(C(C)C(=O)Nc3cccc(C#N)c3)n2)ccc1C` (stereo not given) was 56%; that for `CCOc1ccc(Nc2nc(N)c(C(=O)c3ccccc3Cl)s2)cc1` was 0% (active).
For `CC1(C(=O)C[n+]2cccc(C(N)=O)c2)CCC(=O)O1` (stereo not given) the value was 92%; for `Cc1ccccc1NS(=O)(=O)c1ccc2[nH]c3c(c2c1)CCCCC3`, 89%.
The value for `CCn1c2c(c(=O)n3ncc(C(=O)N4CCN(c5ccc(C(C)=O)cc5)CC4)c13)CN(Cc1ccc(OC)cc1)CC2` was 126%.
In the case of `CCOC(=O)c1ccc(NC(=O)c2oc3c(c2C)-c2nn(Cc4ccccc4Cl)cc2CC3)cc1`, the survival was 68%.
For `CCOc1cccc2sc(N3CCN(C(=O)C(C)(C)C)CC3)nc12` the value was 77%; for `COc1ccc(Cl)cc1C(=O)Nc1ccc2nc(Nc3cccc(Cl)c3)cc(C)c2c1`, 93%.
In the case of `COc1ccc(CNC(=O)c2ccc3c(c2)N(Cc2ccccc2C)C(=O)c2ccccc2S3=O)cc1` (stereo not given), the survival was 99%.
Take `CCn1c(=O)c2sccc2n2c(CCC(=O)N3CCN(c4ccc(C(C)=O)cc4)CC3)nnc12`: the survival is 65%.
The value for `CC1=C(C#N)C(c2cccc(Oc3ccccc3)c2)C2=C(CCCC2=O)N1` (stereo not given) was 54%; that for `COc1cccc(CC(=O)Nc2ccc3nc(Nc4cccc(C(F)(F)F)c4)cc(C)c3c2)c1` was 25% (active).
For `O=C(NCc1cccc(F)c1)c1ccc(-n2cnc3cccnc32)cc1` the value was 97%; for `CN(C(=O)c1ccc2c(c1)N(Cc1cccc(Cl)c1)C(=O)c1ccccc1S2=O)C1CCCCC1` (stereo not given), 101%; for `COC(=O)c1ccc(NC(=O)CN2CCCN(Cc3ccc(Cl)cc3)S2(=O)=O)cc1`, 94%.
The value for `O=C(NCCn1cc(SCc2ccc(C(F)(F)F)cc2)c2ccccc21)c1ccccc1F` was 36% (active).
As for `CCc1ccc(S(=O)(=O)Nc2cc3c(cc2N2CCOCC2)n(C)c(=O)c(=O)n3C)cc1`, the survival is 6% (active).
For `COc1ccc(NC(=O)CSc2nc3ccccc3n2Cc2cccc(OC)c2)cc1` the value was 134%.
For `Cc1ccccc1C(=O)Nc1sc2c(c1C(=O)N1CCC(C)CC1)CCCC2` the value was 58%.
For `CCOc1nc(-c2ccccc2)ccc1-c1noc(-c2ccc(C)cc2)n1` the value was 110%.
With `CCN(C(=O)CSc1nc2ccccc2nc1Cc1cccc(OC)c1)c1cccc(C)c1`, the survival was 0% (active).
As to `CCCS(=O)(=O)c1c(S(=O)(=O)CCC)c2cc(C(C)(C)C)ccn2c1C(=O)c1ccccc1`, the survival is 118%.
For `COCCCNC(=O)CSc1nc2cc3c(cc2c(=O)n1CCCCCC(=O)NCc1ccc(OC)cc1)OCO3` the value was 6% (active); for `CCOC(=O)c1c(Oc2ccc(C(=O)OC)cc2)nnc(-c2ccccc2)c1-c1ccccc1`, 74%; for `Cc1ccc(N2CCN(c3c(CN4CCCC4)c(=O)oc4ccccc34)CC2)c(C)c1`, 67%.
For `CSc1ccc(CCNc2ncnc3onc(C)c23)cc1` the value was 98%; for `O=C(NCCC1=CCCCC1)C1CCN(C(=O)N2CCOc3ccc(Cl)cc32)CC1`, 47% (active).
The value for `CCOC(=O)c1ccc(N2C(=O)c3n[nH]c(C)c3C2c2ccc(CC)cc2)cc1` (stereo not given) was 78%; that for `CCCCc1ccc(Nc2ncnc3c2cnn3-c2ccc(C)cc2)cc1` was 17% (active); that for `CC(C)(C)OC(=O)N1CCC(c2c(C(=O)NCCN3CCC(Cc4ccccc4)CC3)cnn2-c2ccc(F)cc2)CC1` was 47% (active).
For `COc1ccccc1NC(=O)Cn1c(=O)n(CCc2ccccc2)c(=O)c2sc3ccccc3c21`, the survival was 74%.
For `CS(=O)(=O)c1ccc2nc(NC(=O)CN3C(=O)c4ccccc4C3=O)sc2c1` the value was 85%; for `COc1ccccc1NC(=O)C1=C(C)Nc2ncnn2C1c1ccccn1` (stereo not given), 52%.
`CCN(C(=O)CSc1nc(-c2ccccc2)no1)c1ccccc1`: the survival was 79%.
The value for `CCOCCCNC(=O)c1c[nH]c2ccc(S(=O)(=O)Nc3cccc(Cl)c3C)cc2c1=O` was 93%; that for `Cc1ccc(NC(=O)c2ccc(Cl)cc2Cl)c(C(=O)c2ccccc2)c1` was -1% (active); that for `COc1ccc(Nc2ncc(C(=O)Nc3cc(C)ccc3OC)c3ccccc23)cc1` was 50%.
As to `COc1ccc(NC(=O)Cn2nc(SC)c(S(=O)(=O)c3ccc(C)cc3)c2N)cc1OC`, the survival is 25% (active).
For `Cc1noc(-c2ccc(N(C)Cc3ccccc3)c([N+](=O)[O-])c2)n1` the value was 75%; for `CCc1ccccc1N(C)C(=O)c1ccc2c(=O)n3c(nc2c1)CCCCC3`, 81%.
For `O=C(Nc1cccc(F)c1)C1CCN(S(=O)(=O)c2cccc3nsnc23)CC1` the value was 83%; for `CCCOC(=O)c1c(NC(=O)c2cc3ccccc3c(=O)o2)sc2c1CCC(C)C2` (stereo not given), 112%; for `O=C(COCc1cc(-c2cccs2)on1)N1CCN(c2ccc(F)cc2)CC1`, 98%.
For `CCC(=O)Nc1ccccc1-c1nc2ccccc2n(Cc2cccc(Br)c2)c1=O` the value was 49%.
On to `CCOc1ccc(C2C(C(=O)Nc3ccc(C)cc3C)=C(C)Nc3c(C(=O)Nc4ccc(C)cc4)cnn32)cc1OC` (stereo not given), for which the survival is 94%.
For `Cc1nc2nc(SCC(=O)NC(C)c3ccccc3)nn2c(C)c1Cc1c(F)cccc1Cl` (stereo not given) the value was 68%.
